In the library only some 3.1% were active in any assay of this set; here they are far more common.
Mot1-301 SUMO: SUMOylation pathway inhibition by Mot1-301 growth rescue. S. cerevisiae Mot1-301 growth rescue, ATP luminescence, 38.5C; percent above DMSO median, 100 means doubled. growth rescue, % at 18.8 µM. hit rate 1% among 320,000. AID 2716;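 active means every valid replicate shows activation above 250% relative to neutral control wells; inactive means the rest, any valid replicate at or below 250%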;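 further: OY570 slx delta 5 strain wells were the positive control but not used for scaling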
ATG4B inhibitor: ATG4B (human) cysteine protease inhibition | ATG4B cleavage of LC3-PLA2, NBD-HPC fluorescence, 1 h | inhibition, % at 8.33 µM | hit rate 0.51% among 340,000; in the data active means inhibition above about 40%
Calb FLC: C. albicans growth modulation with fluconazole. hit rate 0.57% among 300,000. AID 1979. growth inhibition, % (concentration not given with the values). C. albicans CaCi-2 (fluconazole-resistant clinical isolate) + fluconazole, Alamar Blue growth, 48 h;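 active means growth inhibition above about 58% in most replicates, limit read from the data, passing the limit was not always enough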;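 further: all wells also contain fluconazole at 8 µg/ml as a sub-toxic cotreatment; 0% = median of DMSO wells and 100% = median of geldanamycin control wells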
FAS-TE inh: blocks the thioesterase domain of human fatty acid synthase | recombinant FAS-TE, OMFH fluorogenic substrate, fluorescence endpoint | hit rate 0.67% among 360,000 | inhibition, % at 15 µM | AID 602261;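 active means compounds whose normalised, plate-corrected inhibition of enzyme fluorescence in the single-dose primary screen is 50% or more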;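 further: 0% = DMSO with enzyme and 100% = substrate without enzyme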
NadD inh: inhibitors of Staphylococcus aureus NadD | hit rate 0.78% among 360,000 | inhibition, % at 20 µM | AID 602399 | purified NadD enzyme, colorimetric absorbance read-out; in the data active means inhibition above about 26%
FAS-TE conf: confirmation of human fatty acid synthase thioesterase inhibitors; shares compounds with FAS-TE inh; recombinant FAS-TE, OMFH fluorogenic substrate, fluorescence; inhibition, % at 15 µM; hit rate 45% among 2,300; AID 624325;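 active means compounds inhibiting the enzyme by at least 50% at 15 µM in any one of the replicates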;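 further: 0% = enzyme with DMSO only and 100% = wells lacking enzyme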
* = called active by the depositor; / = no result given.

SMILES	Mot1-301 SUMO	ATG4B inhibitor	Calb FLC	FAS-TE inh	NadD inh	FAS-TE conf
NC(=O)c1ccc(N2CCN(c3ccccc3O)CC2)c([N+](=O)[O-])c1	8	33	2	-1	-7	/
Cc1ccc(-n2c(CC#N)n[nH]c2=S)c(C)c1	12	11	12	-1	-1	/
CC(C)(C)c1ccc(OCCSc2nc3ccccc3n2CC(=O)O)cc1	3	-4	6	78*	2	87*
Cc1ccc(C(C(=O)NC2CCCCC2)N(C(=O)CCCC(=O)Nc2ccccn2)c2ccc3c(c2)OCCO3)cc1 (stereo not given)	334	-11	13	52*	8	45
CN(C)c1nc(-c2ccccn2)nnc1-c1ccccc1	-17	-12	-2	-9	8	/
CC(C)(C)c1ccc(OC(=O)Nc2ccc(O)c(C(=O)O)c2)cc1	6	-5	-3	50*	9	63*
Cn1c(=O)c(C#N)c(-c2ccc(F)cc2)c2cc(C(=O)c3cc(Cl)cc(Cl)c3O)cnc21	/	3	7	54*	24*	27
O=C(c1ccccc1)N(C(=O)c1ccccc1)c1ncnc2c1C(c1ccccc1)c1c(ccc3ccccc13)O2 (stereo not given)	-15	13	/	62*	12	9
O=C(COC(=O)[C@@H]1CC(O)CN1S(=O)(=O)c1ccc2c(c1)OCCO2)Nc1cc(F)ccc1F (stereo not given in full)	-3	-2	/	-4	-3	/
CC(C)(C)OC(=O)NCCc1nnc(S(=O)(=O)Cc2ccc(Cl)cc2Cl)o1	87	-11	-13	64*	1	67*
C=C1CC(COc2ccc3c(C)c(Cl)c(=O)oc3c2)(c2ccccc2)OC1=O (stereo not given)	/	3	/	53*	2	46*
COc1ccc2[nH]c3c(c2c1)CCN1C(=O)C(CC(=O)NC(C)(C)C)C[C@H](C(=O)N2CCOCC2)[C@@]31CCC1CCCC1 (stereo not given in full)	/	/	/	53*	3	69*
CCc1ccc(S(=O)(=O)c2nnn3c2nc(NCCNC(C)=O)c2ccccc23)cc1	-7	-19	-25	77*	-1	79*
CCOC(=O)C1=C(C)NC(C)=C(C(=O)OCC)C1C(=O)OCC(=O)NCc1ccccc1OC	2	-10	/	0	-2	/
O=[N+]([O-])c1ccc(SNc2ccccc2)c([N+](=O)[O-])c1	/	1	/	57*	-6	45*
COCCn1c(SCC#N)nnc1-c1ccc([N+](=O)[O-])cc1	10	4	-1	-5	7	/
CC[C@]1(c2cccc(C)c2)C(=O)N(C(=O)OC)N1C(=O)OC	54	-7	-1	62*	-2	59*
O=C(COC(=O)c1cc([N+](=O)[O-])ccc1N1CCOCC1)NCCc1ccccc1	5	-2	-1	78*	-2	66*
CC(C)(C)c1ccc(C(=O)N2CCC2(C)C(=O)Nc2cccc(C#N)c2)cc1 (stereo not given)	/	/	/	65*	-5	66*
Cc1cccc(C(=O)NCCC(=O)Nc2ccc(F)c([N+](=O)[O-])c2)c1	-16	1	-2	54*	-1	68*
Cc1ccc(C(=O)CSc2nnc(-c3ccco3)n2Cc2ccccc2)cc1	-1	19	1	11	8	/
CN(Cc1ccccc1)C(=O)c1ccc(NC(=O)Cc2ccc(NC(=O)C3CCN(S(=O)(=O)c4cccc([N+](=O)[O-])c4)CC3)cc2)cc1	/	-4	/	68*	21	19
C/C(=N\Nc1ccc(C(F)(F)F)cn1)c1ccc(S(=O)(=O)NCc2ccco2)cc1	-10	-4	-6	-18	3	/
COc1ccc(CC(=O)N/N=C/c2ccc(C)s2)cc1	-32	-2	-10	-5	-10	/
O=C(CN1C(=O)NC2(CCCCCC2)C1=O)Nc1ccc(Cl)c([N+](=O)[O-])c1	3	-2	/	58*	-7	70*
SMILES	Mot1-301 SUMO	ATG4B inhibitor	Calb FLC	FAS-TE inh	NadD inh	FAS-TE conf
CC1CCN(S(=O)(=O)c2ccc3c(c2)c(=O)c(C(=O)NCc2cccs2)cn3C)CC1	-23	-3	-8	65*	0	18
O=C(N/N=C/c1coc2ccccc2c1=O)c1ccncc1	-15	4	-15	18	3	/
COc1ccc(-c2cc([N+](=O)[O-])ccc2OCC(=O)N(C)CC(=O)Nc2ccc(C)cc2)cc1	/	-11	/	60*	9	64*
CCCc1nn(C(=O)c2ccccc2)c2c1C(=O)CC(C)(C)C2	-5	-13	-12	0	4	/
CCCCN(C=O)c1c(CC)nc2c(OCc3ccc(Cl)cc3Cl)cccn12	/	/	/	55*	5	61*
COc1cc(Br)c(/C=C/c2ccc3cccc(O)c3n2)cc1OC	14	-6	-2	7	26	/
COc1ccccc1N1CCN(C(=O)CSc2nc3ncnc(N)c3[nH]2)CC1	-18	-4	-3	-5	-3	/
O=C(O)c1ccc(Cl)c(NC(=S)NC(=O)c2cccc(COc3ccccc3)c2)c1	-20	4	1	61*	13	72*
Cc1ccc(F)cc1-c1cc(C(=O)NCc2cc(C(F)(F)F)cc(C(F)(F)F)c2)[nH]n1	/	/	/	12	2	/
O=S(=O)(c1ccc(F)cc1)N1CCCC(c2nc(-c3ccc(F)cc3)no2)C1 (stereo not given)	-10	-10	/	58*	-6	23
CSCCC(NC(=O)c1ccc(Cl)c([N+](=O)[O-])c1)C(=O)N1CCN(C/C=C/c2ccccc2)CC1 (stereo not given)	74	-5	-7	58*	1	59*
CCOc1ccc(NC(=O)CN(C)C(=O)c2ccccc2-n2cnnn2)cc1OCC	-6	0	1	-5	-9	/
CC(C)(CO)NC(=O)c1ccc2nc(Cc3cccc(Cl)c3)oc2c1	-18	-3	4	-5	3	/
Cn1c(=O)c2cc3c(nc2n(C)c1=O)CC(c1ccccc1)CC3=O (stereo not given)	-5	-8	1	60*	-3	51*
O=C(NCCc1ccccc1)c1ccco1	157	-4	5	-2	-2	/
N#Cc1cccc(S(=O)(=O)NCCOc2ccccc2F)c1	15	-3	/	-3	-8	/
Cc1ccc(NC(=O)/C(=C\c2ccccc2)NC(=O)/C=C/c2ccccc2)cc1	5	-11	17	73*	5	2
